Compounds without any hit were thinned out: in the full panel of roughly 83,000, 20% have a hit.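 Compound tested at a single concentration for 48 hours in 96-well plates; a percent growth value below 10 was scored as active.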 Values without a mark were called inactive. Active and inactive are the calls of the source.
Columns and labels:
Assay in all cases: NCI-60 one-dose screen, 48 h (100 = growth as untreated, 0 = no growth, -100 = all killed)
Conditions in all cases: 10 µM unless noted
[1] = system: HCT-15 colon
[2] = system: HT29 colon
[3] = system: SNB-75 CNS
[4] = system: SNB-19 CNS
[5] = system: U251 CNS
[6] = system: PC-3 prostate
[7] = system: SK-MEL-5 melanoma
[8] = system: UACC-62 melanoma
[9] = system: LOX IMVI melanoma
[10] = system: SK-MEL-28 melanoma

CC1=C(/C=C/C(C)=C/C=C(C(=O)O)\C(C)=C\C(=O)O)C(C)(C)CCC1
growth [1]: 105%
growth [2]: 96.8%
growth [3]: 87.5%
growth [4]: 97.8%
growth [5]: 94.6%
growth [6]: 91.3%
growth [7]: 111%
growth [8]: 96.9%
growth [9]: 94.9%
growth [10]: 114%

CCS(=O)(=O)Nc1cccc(Nc2c3cccc(C)c3nc3c(C)cccc23)c1OC
growth [1]: 11.1%
growth [2]: 11.3%
growth [3]: 21.7%
growth [4]: 38.8%
growth [5]: 7.01% (active)
growth [6]: 21.4%
growth [7]: 17.4%
growth [8]: 45.5%
growth [9]: 12.8%
growth [10]: 56.9%

CCOC(=O)c1cnc(SCC)nc1SC#N
growth [1]: 63.3%
growth [2]: 81.5%
growth [3]: 93.1%
growth [4]: 110%
growth [5]: 89.2%
growth [6]: 91.7%
growth [7]: 126%
growth [8]: 94.3%
growth [9]: 83%
growth [10]: 108%

O=S1(=O)NCCCN1CCNc1nccc(-c2c(-c3cccc(O)c3)nc3sccn23)n1
growth [1]: 95.5%
growth [2]: 56.2%
growth [3]: 37.9%
growth [4]: 119%
growth [5]: 77.4%
growth [6]: 106%
growth [7]: 74.2%
growth [8]: -6.85% (active)
growth [9]: 20.1%
growth [10]: 24%

COc1ccc(-c2nn(C(=O)NCCN(C)C)cc2-c2ccncc2)cc1Cl
growth [1]: 33.5%
growth [2]: 15.3%
growth [3]: -20% (active)
growth [4]: 54.8%
growth [5]: 31.1%
growth [6]: 63.5%
growth [7]: 20.5%
growth [8]: 34.6%
growth [9]: 25.6%
growth [10]: 39.4%

CN(C)CCCN1c2ccccc2CCc2ccccc21
growth [1]: 96.6%
growth [2]: 83.5%
growth [3]: 50.8%
growth [4]: 94.1%
growth [5]: 91.6%
growth [6]: 82.8%
growth [7]: 75.3%
growth [8]: 94%
growth [9]: 106%
growth [10]: 102%

c1cn2cc(-c3ccc4ncn(C5CCCCC5)c4c3)nc(-c3ccc4c(c3)ncn4C3CCCCC3)c2n1
growth [1]: -11.5% (active)
growth [2]: -26.2% (active)
growth [3]: -89.6% (active)
growth [4]: 6.63% (active)
growth [5]: -83.3% (active)
growth [6]: -64.1% (active)
growth [7]: -89.4% (active)
growth [8]: -47.7% (active)
growth [9]: -87.4% (active)
growth [10]: -19.8% (active)

O=C1N(Cc2ccccc2Cl)c2ccccc2C12NN=C(c1ccccc1)S2 (stereo not given)
growth [1]: 35.3%
growth [2]: 107%
growth [3]: 71.8%
growth [4]: 53%
growth [5]: 36.1%
growth [6]: 45.1%
growth [7]: 53.3%
growth [8]: 58.6%
growth [9]: 42.3%
growth [10]: 78.6%

Nc1c(C(=O)Nc2cccc(Cl)c2)sc2nc3c(cc12)C(=O)CCC3
growth [1]: 32.4%
growth [2]: 23.9%
growth [3]: 25.9%
growth [4]: 38.2%
growth [5]: 46.4%
growth [6]: 29.1%
growth [7]: 27.2%
growth [8]: 43.7%
growth [9]: 46.1%
growth [10]: 51.4%

OC(COCc1ccccc1)COCc1ccccc1
growth [1]: 109%
growth [2]: 106%
growth [3]: 90.8%
growth [4]: 111%
growth [5]: 96.1%
growth [6]: 111%
growth [7]: 111%
growth [8]: 103%
growth [9]: 101%
growth [10]: 113%

CC(C)c1ccc2c(c1)CCC1C2CCCC1(C)NCc1ccccc1 (stereo not given)
growth [1]: 6.42% (active)
growth [2]: 16.2%
growth [3]: 85.3%
growth [4]: 104%
growth [5]: 48%
growth [6]: 85.4%
growth [7]: 27.5%
growth [8]: -27.4% (active)
growth [9]: 52.1%
growth [10]: -32% (active)

C=C(C)[C@@H]1CC[C@]2(C(=O)O)CC[C@]3(C)[C@H](CC[C@@H]4[C@@]5(C)C[C@@H](CC#Cc6ccc(C(C)=O)s6)[C@H](O)C(C)(C)[C@@H]5CC[C@]43C)[C@@H]12
growth [1]: 33.4%
growth [2]: 34.5%
growth [3]: 71.1%
growth [4]: 75.7%
growth [5]: 32.3%
growth [6]: 26%
growth [7]: 43.3%
growth [8]: 52.3%
growth [9]: 65%
growth [10]: 76.5%

Nc1c(Br)cc2c(c1Br)Cc1cc(Cl)ccc1-2
growth [1]: 109%
growth [2]: 111%
growth [3]: 72.4%
growth [4]: 88.5%
growth [5]: 101%
growth [6]: 82.6%
growth [7]: 90.5%
growth [8]: 96.2%
growth [9]: 89.3%
growth [10]: 98.6%

CC1=CCC2C1CC=C(C)C(CC[C@H]1[C@@](C)(O)CCC3OC(C)(C)[C@H](OC(=O)c4ccccc4)CC[C@@]31C)C2(C)C (stereo not given in full)
growth [1]: 81.9%
growth [2]: 76.6%
growth [3]: 75.9%
growth [4]: 105%
growth [5]: 61.2%
growth [6]: 26.2%
growth [7]: 79.9%
growth [8]: 67.4%
growth [9]: 67%
growth [10]: 109%

CCCCOc1nc2ccccc2cc1/C=C/c1cc(/C=C/c2cc3ccccc3nc2OCCCC)n(-c2ccccc2)n1
growth [1]: 116%
growth [2]: 93.5%
growth [3]: 82.5%
growth [4]: 97.3%
growth [5]: 99%
growth [6]: 93.1%
growth [7]: 101%
growth [8]: 81.3%
growth [9]: 95.9%
growth [10]: 114%

O=C(N/N=C/c1ccc([N+](=O)[O-])cc1)c1ccccc1Nc1ccnc(C(F)(F)F)c1
growth [1]: 89.9%
growth [2]: 101%
growth [3]: 77.2%
growth [4]: 82.4%
growth [5]: 88.7%
growth [6]: 72.9%
growth [7]: -99% (active)
growth [8]: 57.6%
growth [9]: 78.2%
growth [10]: 104%

O=C(CSc1nc2c(n1Nc1ccccc1)-c1ccccc1SC2)Nc1nccs1
growth [1]: 87.5%
growth [2]: 102%
growth [3]: 69.7%
growth [4]: 99.4%
growth [5]: 93.8%
growth [6]: 78.8%
growth [7]: 101%
growth [8]: 83.3%
growth [9]: 97.1%
growth [10]: 112%

O=C(c1ccc(OCCN2CCCCC2)cc1)c1c(-c2ccc(O)cc2)sc2cc(O)ccc12
growth [1]: 91.7%
growth [2]: 114%
growth [3]: 53.5%
growth [4]: 86.7%
growth [5]: 64.9%
growth [6]: 81.8%
growth [7]: 71.5%
growth [8]: 92.1%
growth [9]: 78.4%
growth [10]: 88.3%

CN1C(=O)C(C2=NNC(c3ccccc3C(=O)O)C2)C(=O)N(C)C1=O (stereo not given)
growth [1]: 106%
growth [2]: 98.5%
growth [3]: 85.4%
growth [4]: 92.9%
growth [5]: 98.1%
growth [6]: 95.6%
growth [7]: 108%
growth [8]: 96.2%
growth [9]: 101%
growth [10]: 123%

COc1cc(C2CC(c3ccc(Cl)cc3)=NN2C(C)=O)ccc1Oc1nc2c(c(=O)n(C)c(=O)n2C)n1C (stereo not given)
growth [1]: 88.5%
growth [2]: 73.8%
growth [3]: 75%
growth [4]: 59.8%
growth [5]: 80.7%
growth [6]: 75.6%
growth [7]: 55.6%
growth [8]: 75.9%
growth [9]: 64.5%
growth [10]: 86.6%
